For 96 molecules, AC50 and activity, negative = inhibition results are on record in PubChem BioAssay AID1851 (National Center for Advancing Translational Sciences (NCATS), 2009).

Values joined by “and” are separate entries in the source; they are usually repeats but may differ in a detail not shown here. Equal entries are not always repeated. Out of some 16,000 compounds screened, about 5,700 (36%) were called active. About 24% were inconclusive and are not listed. Calls come from the whole dose curve; as a rule, active = well fitted curve in the direction sought with a large enough effect; inconclusive = small, poorly fitted or top-dose-only effect, or effect the other way; inactive = no such curve, though single readings can be large or run the other way. The list shows a part of the results.
% is set by controls: 0 for no effect and ±100 for the full control effect.

The target in the test is Cytochrome P450 1A2 (Homo sapiens) (UniProt P05177). The test is described as follows: Cytochrome panel assay with activity outcomes. The note with it: recombinant CYP, pro-luciferin dealkylation, luminescence, p450-cyp1a2; series mostly up to 57.1 µM.
Chain of Cytochrome P450 1A2 (Homo sapiens) (P05177 whole entry, looked up): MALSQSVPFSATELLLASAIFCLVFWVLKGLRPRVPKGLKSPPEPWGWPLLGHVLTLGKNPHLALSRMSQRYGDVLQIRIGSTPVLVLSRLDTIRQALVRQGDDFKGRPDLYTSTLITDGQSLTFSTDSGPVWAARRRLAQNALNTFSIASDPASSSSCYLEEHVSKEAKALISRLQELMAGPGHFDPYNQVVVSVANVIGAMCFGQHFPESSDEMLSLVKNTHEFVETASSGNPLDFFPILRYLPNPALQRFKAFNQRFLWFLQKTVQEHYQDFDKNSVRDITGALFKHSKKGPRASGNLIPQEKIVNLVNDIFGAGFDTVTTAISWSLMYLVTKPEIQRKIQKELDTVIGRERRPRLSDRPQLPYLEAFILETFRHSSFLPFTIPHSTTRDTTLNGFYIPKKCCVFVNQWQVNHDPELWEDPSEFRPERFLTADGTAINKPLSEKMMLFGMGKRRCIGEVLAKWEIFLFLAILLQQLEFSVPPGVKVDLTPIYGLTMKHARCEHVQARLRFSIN
As a reminder, the AC50 is the midpoint of the concentration-response curve, whichever way the signal moves. Turning to `Cc1cc(OC(=O)c2ccc(Cl)cc2)cc(=O)n1C`, the AC50 is 25.1 µM (active).
For the molecule `CN(C)CCn1c(=O)n(Cc2ccco2)c(=O)c2c3c(sc21)CCCCC3`, the half-maximal activity concentration (AC50) is 2.24 µM (active).
On to `O=C(c1ccccc1)[C@H](Nc1ccc2ccccc2c1)c1ccccc1`, for which the AC50 was 0.794 µM (active).
In the case of `O=C(CCCc1ccccn1)c1ccccc1`, the half-maximal activity concentration (AC50) is 5.01 µM (active).
Same read-out and setting: under `CSCCC(NC=C1C(=O)OC(C)(C)OC1=O)C(=O)O` (stereo unspecified) stands “inactive”; under `CN(C)c1ncc2ncc(=O)n(C3CC3)c2n1`, 3.16 µM (active).
As to `CCCCNC(=O)c1cc2nc3c(c(C(F)(F)F)n2n1)CCc1ccccc1-3`, the concentration at half-maximal activity (AC50) is 2.51 µM (active).
As to `COc1ccc([C@@H](Nc2ccccn2)c2cc(C(C)(C)C)cc(C(C)(C)C)c2O)cc1`, the activity, negative = inhibition was 1.22% [at 2.29 µM] (inactive).
Take `COc1ccc(OC)c(CNC(=O)CCNC(=O)Cn2ccc3ccccc3c2=O)c1`: the AC50 entry is “inactive”.
On to `CC(C)C12CC[C@@]3(CC[C@H]4[C@@](C)(CCC[C@]4(C)C(=O)O)[C@@H]3C1)[C@@H](CN)C2`, for which the activity, negative = inhibition was -4.02% [at 11.4 µM] (inactive).
As for `O=C(N/N=C/c1cccc(OCc2ccccc2)c1)c1cccs1`, the AC50 was 2.24 µM (active).
Same read-out and setting: under `Cc1ccc(C(=O)N/N=C/c2ccc([N+](=O)[O-])s2)cc1` stands 2.82 µM (active); under `Oc1cc(O)c2c(c1)O[C@H](c1ccc(O)c(O)c1)[C@H](O)C2`, “inactive”.
Take `Cn1c(=O)c(-c2ccccc2)nc2cnc(N3CCNCC3)nc21`: the half-maximal activity concentration (AC50) was 12.6 µM (active).
On the same count and under the same terms, the same measure for `CC(=O)N(/N=C1\Sc2ccccc2C1=O)c1ccccc1C`: 14.1 µM (active).
Still for that read-out and setting: under `CCOC(=O)CC(=O)CSc1nc(-c2cccnc2)cc(C)c1C#N` stands 10 µM (active).
For the molecule `COc1ccc(C2/C(=C(/O)c3ccccc3)C(=O)C(=O)N2CC(C)O)c(OC)c1` (stereo unspecified), the AC50 entry is “inactive”.
`Cc1ccc(/C=C/c2ccc(=O)n(Cc3ccc(Cl)cc3Cl)n2)cc1`: the half-maximal activity concentration (AC50) is 10 µM (active).
Still for that read-out and setting: the same measure for `CCn1nccc1C(=O)Nc1nc2ccccc2n1CCN1CCCCC1`: “inactive”; for `Cn1c(=O)c(-c2ccc(F)c(F)c2)nc2cncnc21`: 0.158 µM (active); for `Cn1ccc2cc3c(cc21)CCN3C(=O)Nc1cccnc1`: 25.1 nM (active) and 3.98 nM (active).
`N=c1n(CCN2CCOCC2)c2ccccc2n1CC(=O)c1ccc(Cl)c(Cl)c1`: the AC50 was 1.26 µM (active).
The same measure, in the same setting: the same measure for `CCc1ccc(C(=O)COC(=O)C(Cc2ccccc2)NC(=O)C2CCC(C)CC2)cc1` (stereo unspecified): “inactive”.
For `Cc1ccc(Sc2c([N+](=O)[O-])ncn2C)cc1`, the AC50 result was “inactive”.
Same read-out and setting: the same measure for `CCOC(=O)CNC(=O)c1cccnc1`: “inactive”; for `Cn1c(=O)c(-c2ccccc2)nc2cncnc21`: 0.631 µM (active); for `C/C(=N\NC(=O)CSCc1ccc(Cl)cc1)c1ccc2c(c1)OCCO2`: 7.94 µM (active).
As to `Cn1cccc1C(=O)N1CCC[C@@]2(CCN(c3ccncc3)C2)C1`, the AC50 is 12.6 µM (active).
Regarding `Cc1cc(C)cc(NC(=O)N2CCCC2C(=O)Nc2ccc(-n3cnnn3)c(C)c2)c1` (stereo unspecified), the AC50 entry is “inactive”.
Same read-out and setting: the same measure for `c1ccc(-c2nc(CSc3n[nH]c(-c4cccs4)n3)cs2)cc1`: 2.82 µM (active); for `CCSc1c(C(=O)NC)ccc2c1C(=O)c1ccccc1C2=O`: 0.316 µM (active); for `Cc1ccc2nc(-c3cccnc3)oc2c1`: 5.01 µM (active).
Same read-out and setting: the same measure for `c1nc(NC2CCNCC2)c2cc(-c3ccoc3)ccc2n1`: 25.1 µM (active); for `C=CCOc1c(Br)cc(CNc2ccc(NC(=O)C(C)C)c(OC)c2)cc1OC`: 15.8 µM (active).
With `C[C@@]12CCC(=O)C=C1CC[C@@H]1[C@@H]2[C@H](O)C[C@]2(C)[C@@H]1CC[C@]2(O)C(=O)CO`, the AC50 entry is “inactive”.
The same measure, in the same setting: the same measure for `CC1=C(C(=O)OCc2ccccc2)C(c2cccnc2)c2c(n(C)c(=O)n(C)c2=O)N1` (stereo unspecified): “inactive”; for `Cc1cccc(C)c1NC(=O)C[N+](C)(C)C`: “inactive”; for `CO[C@@]12C[C@@H](COC(=O)c3cncc(Br)c3)CN(C)[C@H]1Cc1cn(C)c3cccc2c13`: 5.01 µM (active).
As for `Cn1nc(C(F)(F)F)c(/C=N/OC(=O)c2ccccc2Cl)c1SCc1ccc(Cl)cc1`, the AC50 is 2.82 µM (active).
Turning to `O=C(O)c1cccnc1`, the activity, negative = inhibition was -3.39% [at 25.6 µM] (inactive).
For `CN(CCc1ccccn1)c1ccc2c(c1)Cc1ccccc1-2`, the concentration at half-maximal activity (AC50) is 0.631 µM (active).
On to `CCOc1ccc(Cl)cc1CNCCNCC(C)O` (stereo unspecified), for which the half-maximal activity concentration (AC50) is 12.6 µM (active).
Take `CCCCOc1cc(C(=O)NCCN(CC)CC)c2ccccc2n1`: the half-maximal activity concentration (AC50) is 5.01 µM (active).
On the same count and under the same terms, the same measure for `COc1ccc2nc(/N=C\N(C)C)sc2c1`: 0.631 µM (active).
Still for that read-out and setting: the same measure for `CN[C@H]1[C@@H](O[C@@H]2[C@H](O[C@@H]3[C@@H](O)[C@@H](O)[C@@H](N=C(N)N)[C@@H](O)[C@@H]3N=C(N)N)O[C@H](C)[C@@]2(O)C=O)O[C@@H](CO)[C@@H](O)[C@H]1O`: “inactive”.
Same read-out and setting: the same measure for `COc1ccc(CN(CCN(C)C)c2ccccn2)cc1`: “inactive”; for `O=S(=O)(/N=C(/Nc1ccccn1)c1ccccc1)c1ccc(Cl)cc1`: 14.1 µM (active); for `CCC(=O)Nc1ccccc1C(=O)OCC(=O)c1ccccc1`: 5.62 µM (active).
Consider `COc1ccc(C(=S)Nc2ccccc2)cc1`, for which the half-maximal activity concentration (AC50) is 0.631 µM (active).
Turning to `CC[C@H]1C2=C3C(CC[C@H]4C(OCc5ccc(F)cc5C(F)(F)F)OC[C@](C)([C@@H]34)N(C(=O)OC(C)(C)C)C2)C(COC)C1COC` (stereo partly specified), the AC50 entry was “inactive”.
On to `COc1ccc(NS(=O)(=O)c2cc(-c3nnnn3C)ccc2OC)cc1`, for which the AC50 entry is “inactive”.
Still for that read-out and setting: under `O=c1c(-c2cccs2)nc2cnc(N3CCNCC3)nc2n1-c1ccccc1` stands 2.51 µM (active); under `CN1CCN(c2ncc3ncc(=O)n(-c4ccccc4)c3n2)CC1`, 2.51 µM (active).
`CCNc1ncc2nc(-c3ccccc3)c(=O)n(CCOC)c2n1`: the concentration at half-maximal activity (AC50) was 3.16 µM (active).
On the same count and under the same terms, under `C[C@H](N[C@@H](C)COc1ccccc1)[C@H](O)c1ccc(O)cc1` stands 5.01 µM (active); under `NCCNS(=O)(=O)c1cccc2cnccc12`, “inactive”; under `O=C(CSc1nc2ccc([N+](=O)[O-])cc2s1)c1ccc2ccccc2c1`, 3.16 µM (active).
Turning to `CO/N=C(\C)CCN1CCc2nc(-c3ccccc3)c(-c3ccccc3)cc2C1`, the activity, negative = inhibition is 7.31% [at 11.4 µM] (inactive).
As for `CCOC(=O)Cc1csc(NC(=O)CCCCCN2C(=O)c3ccccc3C2=O)n1`, the concentration at half-maximal activity (AC50) was 1.78 µM (active).
With `Cc1ccc(C)c(Cn2c(C(=O)OC(C)C)cc3c2ccn3C)c1`, the half-maximal activity concentration (AC50) was 12.6 µM (active).
On to `[O-][N+](CCO)(CCO)c1ncnc2nc[nH]c12`, for which the activity, negative = inhibition was -5.88% [at 11.4 µM] (inactive).
For the molecule `Cc1cc(NC(=O)COC(=O)c2ccc(NS(=O)(=O)c3ccc(C)c(C)c3)cc2)no1`, the AC50 result is “inactive”.
Regarding `COc1ccc(/C=C/C(=O)Nc2cc(C(F)(F)F)ccc2Cl)cc1`, the AC50 is 0.447 µM (active).
As for `COc1ccc2[nH]cc(CCNc3ncncc3-c3ccccc3CN(C)C)c2c1`, the half-maximal activity concentration (AC50) was 20 µM (active).
Same read-out and setting: the same measure for `CN(C)S(=O)(=O)c1ccc(NC(=O)COC(=O)c2ccccn2)cc1`: “inactive”.
Regarding `CSc1ccc(C#N)cc1NC(=O)c1cccc(Cl)c1`, the half-maximal activity concentration (AC50) was 6.31 µM (active).
`CCN1CCN(C(=S)c2ccc(Br)cc2)CC1`: the AC50 is 15.8 µM (active).
On the same count and under the same terms, under `COc1ccc(C(=O)N2CCC3(CCN(Cc4ccncc4)CC3)CC2)cc1` stands “inactive”.
On to `Cc1cccc(NC(=O)CSc2nc(-c3ccccc3)c(C#N)c(=O)[nH]2)c1C`, for which the AC50 result was “inactive”.
For the molecule `O=c1oc(-c2cccs2)nc2ccc(Br)cc12`, the AC50 is 2.51 µM (active).
The same measure, in the same setting: under `Cc1ccc(S(=O)(=O)NCCn2c(C)cc3ccccc32)cc1` stands 15.8 µM (active).
Same read-out and setting: under `Cc1nnc(N(C)C(=O)c2ccccn2)s1` stands “inactive”; under `CN(c1ccc(C(=O)NCc2ccccn2)cc1)S(C)(=O)=O`, “inactive”.
Turning to `CC(=O)Nc1ccc(S(=O)(=O)NCC2CCC(C(=O)NCCC(C)C)CC2)cc1` (stereo unspecified), the AC50 result was “inactive”.
The same measure, in the same setting: under `Cc1ccccc1-c1nc(-c2ccc(NC(=O)c3cccs3)cc2)no1` stands 14.1 µM (active); under `O=C(O)C1CCC(=O)N(C2CC2)C1c1ccccc1` (stereo unspecified), “inactive”; under `CCOC(=O)Nc1ccc2c(c1)N(C(=O)CCN1CCOCC1)c1ccccc1S2`, “inactive”.
Consider `NNc1nncc2ccccc12`, for which the AC50 was 1 µM (active).
Same read-out and setting: under `COc1ccc(NC(=O)CN(C)S(=O)(=O)c2ccc(Cl)cc2)c([N+](=O)[O-])c1` stands “inactive”.
For the molecule `Cc1nc(-c2cccnc2)sc1C(N)=O`, the concentration at half-maximal activity (AC50) was 14.1 µM (active).
Regarding `O=C(Nc1cccc(F)c1)N1CCC2(CCNCC2)CC1`, the AC50 result is “inactive”.
The same measure, in the same setting: the same measure for `CS(=O)(=O)N1CCC2(CC1)CN(c1cccc(-c3ccccc3)c1)C2`: 5.01 µM (active).
On the same count and under the same terms, the same measure for `CC[C@@]12CCCN3CCc4c(n(c5ccccc45)[C@](O)(C(=O)OC)C1)[C@H]32`: “inactive”.
The same measure, in the same setting: the same measure for `CC[C@H](NC(C)C)[C@H](O)c1ccc(O)c(O)c1`: 12.6 µM (active); for `CCCCC#Cc1nc(N)c2ncn([C@@H]3O[C@@H](C(=O)NCC)[C@H](O)[C@@H]3O)c2n1`: “inactive”; for `Cc1ccc(OCC(=O)Nc2ccc(S(=O)(=O)Nc3onc(C)c3C)cc2)cc1`: “inactive”.
For the molecule `COc1ccc(CNc2cc(-c3ccoc3)ncn2)c(OC)c1`, the AC50 is 15.8 µM (active).
The same measure, in the same setting: under `CCCNC(=O)c1cc2c(C(F)(F)F)nn(C)c2s1` stands 0.794 µM (active).
On the same count and under the same terms, the same measure for `CCN(Cc1ccccc1)Cc1cccc([N+](=O)[O-])c1`: 5.01 µM (active); for `O=c1oc2cc(Oc3c([N+](=O)[O-])cc(C(F)(F)F)cc3[N+](=O)[O-])ccc2c2c1CCCC2`: 3.16 µM (active).
With `COCC(=O)N1CCC2(CC1)CCN(c1ncccn1)CC2`, the AC50 result was “inactive”.
`CCCS(=O)(=O)N1CCCC(C(=O)NCCN(C)Cc2ccccc2)C1` (stereo unspecified): the AC50 entry is “inactive”.
Take `O=C(O)[C@@H]1[C@@H](C(=O)NCc2ccccn2)[C@@H]2C=C[C@@H]1O2`: the activity, negative = inhibition is -0.104% [at 2.29 µM] (inactive).
In the case of `c1ccc(C[C@@H](Nc2cccnc2)c2ccccc2)cc1`, the half-maximal activity concentration (AC50) is 0.2 µM (active).
Same read-out and setting: under `CC(C)C(NS(=O)(=O)c1cccs1)C(=O)NCCN1CCN(c2ccccc2)CC1` (stereo unspecified) stands “inactive”; under `O=C(OCC(=O)c1cccs1)c1cccc(C(=O)OCC(=O)c2cccs2)n1`, 15.8 µM (active).
